This is an account of results in PubChem BioAssay (NCI).

Each structure is given as a SMILES string. Compounds without any hit were thinned out: in the full panel of roughly 83,000, 20% have a hit.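 Each cell line was grown in a 96-well plate and treated with one concentration of compound for 48 hours. Values below 10 were considered active.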 Unmarked numbers belong to inactive results. Activity calls are given as the source filed them.

Some test systems named below: SR leukemia; RPMI-8226 leukemia; OVCAR-8 ovarian; OVCAR-5 ovarian; OVCAR-4 ovarian; SK-OV-3 ovarian; IGROV1 ovarian; HS 578T breast; NCI/ADR-RES ovarian; T-47D breast; BT-549 breast; MDA-MB-435 melanoma; SW-620 colon; MCF7 breast; HCT-116 colon; HCC-2998 colon; KM12 colon.
Assay in all cases: NCI-60 one-dose screen, 48 h (100 = growth as untreated, 0 = no growth, -100 = all killed)
Conditions in all cases: 10 µM unless noted

For `O=C1/C(=C/C=C/c2ccco2)SC(=S)N1C1CCCCC1`, the growth was 82.2% in the experiment with SR leukemia; 100% in the experiment with RPMI-8226 leukemia; 97.4% in the experiment on OVCAR-8 ovarian; 94% with OVCAR-5 ovarian; 95.3% in the experiment with OVCAR-4 ovarian; 104% in the experiment on SK-OV-3 ovarian. The growth is 101% in the experiment with IGROV1 ovarian; 101% in the experiment on HS 578T breast; 99% in the experiment on NCI/ADR-RES ovarian; 68.8% in the experiment on T-47D breast; 111% in the experiment on BT-549 breast; 85.3% in the experiment on MDA-MB-435 melanoma. The growth in the experiment with SW-620 colon is 92.2%; with MCF7 breast, 54.3%; in the experiment on HCT-116 colon, 99.8%; in the experiment with HCC-2998 colon, 97.3%; in the experiment with KM12 colon it was 96.9%.

For `CC(C)(C)c1ccc(-c2nnc(-c3nc4ccccc4nc3Cl)o2)cc1`, the growth in the experiment with SR leukemia is 91.3%; in the experiment with RPMI-8226 leukemia, 65.9%; in the experiment on OVCAR-8 ovarian it was 84.2%; in the experiment with OVCAR-5 ovarian, 99.1%; with OVCAR-4 ovarian, 82.2%; in the experiment on SK-OV-3 ovarian, 95.9%. Besides, the growth with IGROV1 ovarian is 72.5%; in the experiment on HS 578T breast, -8.86% (active); in the experiment with NCI/ADR-RES ovarian it was 82.5%; in the experiment on T-47D breast it was -70.5% (active); with BT-549 breast it was 104%; in the experiment on MDA-MB-435 melanoma, 69%. Besides, the growth with SW-620 colon was 66.2%; in the experiment on MCF7 breast, -65.9% (active); in the experiment on HCT-116 colon, 14.2%; in the experiment on HCC-2998 colon it was 98.5%; in the experiment on KM12 colon, 65.8%.

As for `O=C(CSc1nc2ccccc2c(=O)n1-c1ccccc1)Nc1cccc(C(=O)/C=C/c2ccccc2Cl)c1`, the growth in the experiment with SR leukemia was 89.2%; in the experiment on RPMI-8226 leukemia it was 68.5%; in the experiment on OVCAR-8 ovarian, 99.5%; in the experiment on OVCAR-5 ovarian, 108%; in the experiment with OVCAR-4 ovarian, 102%; in the experiment on SK-OV-3 ovarian, 115%. Moreover, the growth is 107% in the experiment with IGROV1 ovarian; 106% in the experiment with HS 578T breast; 104% with NCI/ADR-RES ovarian; 91.2% in the experiment with T-47D breast; 118% in the experiment with BT-549 breast; 97.9% in the experiment with MDA-MB-435 melanoma. Besides, the growth is 91.7% in the experiment on SW-620 colon; 54.1% with MCF7 breast; 20.2% with HCT-116 colon; 108% in the experiment on HCC-2998 colon; 100% with KM12 colon.

As for `COc1cc2oc(-c3cccc(N)c3)cc(=O)c2c(OC)c1OC`, the growth in the experiment with SR leukemia is 87.2%; in the experiment on RPMI-8226 leukemia it was 97.8%; with OVCAR-8 ovarian it was 98.7%; with OVCAR-5 ovarian, 101%; with OVCAR-4 ovarian it was 99.7%; in the experiment with SK-OV-3 ovarian, 125%. Also, the growth in the experiment with IGROV1 ovarian was 107%; with HS 578T breast, 115%; in the experiment on NCI/ADR-RES ovarian it was 106%; with T-47D breast, 97.8%; in the experiment on BT-549 breast, 116%; in the experiment on MDA-MB-435 melanoma it was 103%. Also, the growth in the experiment on SW-620 colon is 112%; in the experiment on MCF7 breast, 96.3%; in the experiment with HCT-116 colon, 111%; in the experiment on HCC-2998 colon it was 110%; in the experiment on KM12 colon it was 103%.

In the case of `CCC(NC(c1cc2cccc3ccc4cccc1c4c32)c1nnnn1C(C)(C)C)C1CCCCC1` (stereo unspecified), the growth in the experiment with SR leukemia was 40.9%; in the experiment on RPMI-8226 leukemia, 28.1%; with OVCAR-8 ovarian, 73.2%; in the experiment on OVCAR-5 ovarian, 84.6%; with OVCAR-4 ovarian it was 46.5%; in the experiment with SK-OV-3 ovarian, 70.8%. Also, the growth with IGROV1 ovarian is 65.2%; in the experiment on HS 578T breast, 84.5%; in the experiment on NCI/ADR-RES ovarian, 74.4%; in the experiment with T-47D breast, 74.6%; with BT-549 breast it was 50.5%; with MDA-MB-435 melanoma it was 60%. Moreover, the growth in the experiment with SW-620 colon was 61.5%; in the experiment with MCF7 breast, 48.2%; in the experiment on HCT-116 colon, 40.6%; in the experiment on HCC-2998 colon, 90.3%; in the experiment with KM12 colon, 67.8%.

Turning to `C[C@@H]1C[C@H]2C(=O)O[C@@H](C)C(NC(=O)[C@H](Cc3cc(F)cc(F)c3)NC(=O)Nc3ccc(C4CC4)cc3F)C(=O)N3CCC[C@H]3C(=O)N3CCCC[C@H]3C(=O)N[C@@H](CO)C(=O)N2C1` (stereo partly specified), the growth with SR leukemia was 28.1%; in the experiment on RPMI-8226 leukemia it was 14.9%; with OVCAR-8 ovarian it was 20.9%; in the experiment on OVCAR-5 ovarian, 29.9%; in the experiment on OVCAR-4 ovarian, 21.3%; with SK-OV-3 ovarian, 21%. Further, the growth in the experiment on IGROV1 ovarian was 42.2%; with HS 578T breast, 32.7%; in the experiment with NCI/ADR-RES ovarian, 36.1%; in the experiment with T-47D breast, 21.7%; in the experiment with BT-549 breast, 27.6%; in the experiment with MDA-MB-435 melanoma, 17.9%. Besides, the growth in the experiment with SW-620 colon was 35.8%; in the experiment on MCF7 breast it was 16.1%; with HCT-116 colon, 10.6%; in the experiment on HCC-2998 colon, 24%; in the experiment with KM12 colon, 38%.

On to `NS(=O)(=O)c1ccc(-n2cc(-c3cccc(NC(=O)c4ccc(N5CCOCC5)c(C(F)(F)F)c4)c3)nn2)cc1`, for which the growth is 4.3% (active) in the experiment on SR leukemia; 10.2% with RPMI-8226 leukemia; 42.7% in the experiment on OVCAR-8 ovarian; 67.8% in the experiment with OVCAR-5 ovarian; 15% in the experiment with OVCAR-4 ovarian; 69.9% with SK-OV-3 ovarian. Further, the growth is 40.3% in the experiment on IGROV1 ovarian; 48.9% with HS 578T breast; 82.4% in the experiment with NCI/ADR-RES ovarian; 4.61% (active) in the experiment on T-47D breast; 73.2% in the experiment with BT-549 breast; 62.9% with MDA-MB-435 melanoma. For the same molecule, the growth is 64.5% with SW-620 colon; 36.9% in the experiment on MCF7 breast; 32.5% in the experiment on HCT-116 colon; 66% in the experiment with HCC-2998 colon; 25.8% with KM12 colon.

For `CN1CCC(n2cc(Nc3ncc4c(=O)n(-c5c(Cl)cccc5Cl)cc(Br)c4n3)cn2)CC1`, the growth in the experiment with SR leukemia is -21.4% (active); with RPMI-8226 leukemia it was 20.7%; in the experiment with OVCAR-8 ovarian, 6.91% (active); with OVCAR-5 ovarian it was 43.5%; with OVCAR-4 ovarian it was 33.8%; with SK-OV-3 ovarian, 32.7%. Moreover, the growth in the experiment with IGROV1 ovarian was 15%; with HS 578T breast it was 45.1%; in the experiment on NCI/ADR-RES ovarian, 34%; in the experiment on T-47D breast, 37%; in the experiment on BT-549 breast, 57.5%; in the experiment on MDA-MB-435 melanoma it was 5.4% (active). The growth in the experiment with SW-620 colon is 20.5%; with MCF7 breast, 18.7%; in the experiment on HCT-116 colon it was 5.66% (active); in the experiment with HCC-2998 colon it was 31%; in the experiment with KM12 colon, 14.8%.
